Screening results from PubChem.
tim23-1 inh: growth inhibitors of tim23-1 mutant yeast; S. cerevisiae tim23-1 growth, BacTiter-Glo luminescence, 24 h; 330,000 compounds, 1.3% hits; inhibition, % at 20 µM;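 active means growth inhibition of the mutant yeast at or above 50%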;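 further: temperature-sensitive mutant grown at 25 °C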
SKKanGAS inh: blocks kanamycin growth of S. pyogenes SKKanGAS strain; BacTiter-Glo, 6 h; inhibition, % at 7.5 µM; 300,000 compounds, 1.3% hits; AID 1662;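 active means mean replicate score, as percent of positive control median, at least 50; inconclusive means mean below 50 but one replicate at or above 50; inactive means mean and every replicate below 50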;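 further: strain carries kanamycin resistance gene driven by streptokinase promoter and grows in 40 µg/ml kanamycin; loss of luminescence reflects streptokinase promoter inhibition or plain growth inhibition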
tim10-1 inh: tim10-1 yeast growth inhibition; S. cerevisiae tim10-1 ts strain growth, BacTiter-Glo, 24 h; inhibition, % at 20 µM; 330,000 compounds, 2.2% hits; AID 463190;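 active means inhibition of at least 40%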;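 further: mutant grown at 25 °C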
TIM10 inh: inhibits growth of TIM10 yeast strain; S. cerevisiae TIM10 strain growth, BacTiter-Glo luminescence, 24 h; inhibition, % at 10 µM; 330,000 compounds, 1.4% hits; AID 463195;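 active means inhibition of 40% or more at the single tested concentration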;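 further: wild-type TIM10 isogenic control strain grown at permissive 25 °C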
PfHsp90 yeast 2: reduces growth (ATP signal) of yeast expressing P. falciparum Hsp90 | S. cerevisiae expressing PfHsp90, BacTiter-Glo ATP, 48 h; yeast lacking PDR1 and PDR3 efflux regulators | inhibition, % at 9.4 µM | 310,000 compounds, 0.32% hits | AID 504621;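 active means every replicate shows inhibition above about 80%, whatever the replicate mean, limit read from the data; inconclusive means mean inhibition reaches the set limit but some replicate falls short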
Calb FLC: C. albicans growth modulation with fluconazole; growth inhibition, % (test concentration not listed); C. albicans CaCi-2 (fluconazole-resistant clinical isolate) + fluconazole, Alamar Blue growth, 48 h; 300,000 compounds, 0.57% hits;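 active means growth inhibition above about 58% in most replicates, limit read from the data, passing the limit was not always enough; inconclusive means exactly half the replicates above a set limit; inactive means most replicates below a set limit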;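 further: all wells also contain fluconazole at 8 µg/ml as a sub-toxic cotreatment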
TIM10 conf: confirmation of TIM10 yeast growth inhibitors; inhibition, % at 10 µM; S. cerevisiae tim10 strain growth, BacTiter-Glo luminescence, 24 h; shares compounds with TIM10 inh; 4,600 compounds, 63% hits;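 active means inhibition of yeast growth at or above a set limit in either of two replicates at 10 µM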; further: this counterscreen used the strain with wild-type TIM10
Large screens that a line does not name were inactive (follow-up assays come after a bar, where shown). In the library only some 4.7% were active in any assay of this set; here they are far more common.

S=c1[nH]nc(SCc2ccccc2)c2[nH]cnc12	none (no result: tim23-1 inh, SKKanGAS inh, tim10-1 inh, TIM10 inh, Calb FLC)
COC(=O)c1cccc(NC(=S)Nc2ccc(Cl)c(Cl)c2)c1	TIM10 inh 57.4, Calb FLC inconclusive | TIM10 conf 34.2
CC(C)CCOP(=O)(c1ccc(N(C)C)cc1)C(O)c1ccccc1F (stereo not drawn)	TIM10 inh 50.1 | TIM10 conf 41.4
CNC(=S)N/N=C/c1c(C)nn(-c2ccc(F)cc2)c1Cl	TIM10 inh 43 (no result: PfHsp90 yeast 2) | TIM10 conf inactive
O=c1[nH]c(=O)n(C(c2ccccc2)(c2ccccc2)c2ccccc2)cc1N(CCO)CCO	none (no result: tim23-1 inh, SKKanGAS inh, tim10-1 inh, TIM10 inh, Calb FLC)
c1ccc(-c2nc3cnccn3c2Nc2ccc3c(c2)OCCO3)cc1	TIM10 inh 44.1 | TIM10 conf inactive
O=[N+]([O-])c1ccc(/C=N/Nc2ccnc3cc(Cl)ccc23)o1	SKKanGAS inh inconclusive, TIM10 inh 64 | TIM10 conf 71
N/C(Cc1ccc(Cl)cc1)=N\OC(=O)c1cccc2ccccc12	TIM10 inh 75.5, PfHsp90 yeast 2 128.3, Calb FLC inconclusive | TIM10 conf 76.3
CC(C)(O)c1[nH]c2cc(C(F)(F)F)ccc2c1C(C)(C)O	TIM10 inh 67.3 | TIM10 conf inactive
O=C(Nc1ccccc1C(=O)NCCc1ccccc1)c1ccco1	TIM10 inh 97 | TIM10 conf inactive
O=C(COC(=O)c1ccc(Cl)nc1)NCCc1ccc(F)cc1	none (no result: SKKanGAS inh, Calb FLC)
C/C(CCC(C)C)=N\Nc1ccc(S(N)(=O)=O)cc1[N+](=O)[O-]	TIM10 inh 75 | TIM10 conf inactive
COc1cccc(/C=C2\N=C(c3c(-c4ccccc4)noc3C)OC2=O)c1	TIM10 inh 47.0 | TIM10 conf inactive
Cc1onc(-c2ccccc2)c1C(=O)Nc1nnc(CC(C)C)s1	none
COC(=O)N/N=C/c1ccccc1OCc1ccccc1	none
O=C(Cc1ccccc1[N+](=O)[O-])c1ccc2c(c1)OCO2	none (no result: tim23-1 inh, SKKanGAS inh, tim10-1 inh, TIM10 inh, Calb FLC)
NC(=O)CN1C(=O)C(O)(CC(=O)/C=C\C=C\c2ccccc2)c2ccccc21 (stereo not drawn)	none
COc1ccc(CN=Cc2[nH]c3ccc(Br)c(Cl)c3c2O)cc1	TIM10 inh 41.3 | TIM10 conf inactive
Cc1ccc2nc(Cl)c3nnnn3c2c1	TIM10 inh 55.3, PfHsp90 yeast 2 106.7, Calb FLC 96.8 | TIM10 conf 70.9
O=C(c1cc[n+]([O-])cc1)N1CCCC(N2CCN(c3cccc(C(F)(F)F)c3)CC2)C1 (stereo not drawn)	none
COc1ccc(-c2nc(C#N)c(NCCc3ccccc3)o2)cc1OC	TIM10 inh 46 | TIM10 conf 41
COC(C(=O)Nc1ccnn1C1CCN(Cc2ccc(Cl)s2)CC1)c1ccccc1 (stereo not drawn)	none
CC(Sc1nc(N)c2c3c(sc2n1)CSC(C)(C)C3)C(=O)Nc1ccccc1 (stereo not drawn)	TIM10 inh 47 | TIM10 conf inactive
Cc1ccccc1NC(=O)CN1CCN(C(=O)c2ccco2)CC1	none
Cn1c(SC(C(=O)Nc2ccc(F)cc2)c2ccccc2)nc2ccccc21 (stereo not drawn)	TIM10 inh 46 | TIM10 conf 43
O=C(N/N=C/c1ccc([N+](=O)[O-])cc1)c1cc(C2CC2)[nH]n1	TIM10 inh 51 | TIM10 conf 56
CCOC(=O)C1=C(C)N(C)C(=O)NC1c1c(O)ccc2ccccc12 (stereo not drawn)	none
CCCCN(C(=O)C1CC(=O)N(c2ccc(OC)cc2OC)C1)c1c(N)n(CC(C)C)c(=O)[nH]c1=O (stereo not drawn)	none
O=C(c1cn(-c2ccccc2)nc1-c1ccc(Br)cc1)N1CCOCC1	TIM10 inh 50 | TIM10 conf inactive
CC(C)CCOP(=O)(c1ccc(N(C)C)cc1)C(O)c1ccc(C(C)C)cc1 (stereo not drawn)	none | TIM10 conf 36.3
CC(=O)CSc1ncnc2sc3c(c12)CCC(C)C3 (stereo not drawn)	TIM10 inh 43 | TIM10 conf inactive
Cc1ccc(C(CNS(=O)(=O)c2cc(F)ccc2F)N2CCN(C)CC2)cc1 (stereo not drawn)	none
CCCN1Cc2cccc(C(=O)N3CCN(c4ccc(F)cc4)CC3)c2C1=O	none
Fc1ccc(NC(=S)NN=C2CCCCCC2)cc1	TIM10 inh 45 | TIM10 conf inactive
Nc1cc(F)ccc1N1CCCCCC1	none
O=C1C(Nc2cccc(O)c2)=C(N2CCCCC2)C(=O)c2ccccc21	TIM10 inh 46 | TIM10 conf 40
Oc1ccc(CN2CCc3ccccc3C2)c2cccnc12	SKKanGAS inh 83, TIM10 inh 41 | TIM10 conf inactive
CCCCC[C@@H]1C=C(C(=O)O)[C@H](c2ccc(OC)c(OC)c2)N1S(=O)(=O)c1ccc(C)cc1	TIM10 inh 97 (no result: SKKanGAS inh, Calb FLC) | TIM10 conf inactive
Cc1cc(-c2ccc(C)c(S(=O)(=O)NCCc3ccco3)c2)on1	none
COc1cc(CN2CCNC(=O)C2CC(=O)N2CCCN(C(C)=O)CC2)cc(OC)c1 (stereo not drawn)	none
C=CCn1c(SCC(=O)N(CC)c2c(N)n(Cc3ccccc3)c(=O)[nH]c2=O)nnc1-c1ccccc1OC	none (no result: tim23-1 inh, SKKanGAS inh, tim10-1 inh, TIM10 inh, Calb FLC)
CCCn1cnc2cc(NC(=O)c3cccs3)ccc21	TIM10 inh 61 | TIM10 conf 42
O=C(NCc1ccc2[nH]c3c(c2c1)CCCC3)c1ccc(S(=O)(=O)N2CCCCC2)cc1	none
Cc1cc2ncn(/N=C/c3ccc([N+](=O)[O-])o3)c2cc1C	TIM10 inh 57 | TIM10 conf 56
O=C(Nc1cccnc1)c1ccccc1NS(=O)(=O)c1ccc(F)cc1	none (no result: PfHsp90 yeast 2)
COc1ccc(-c2csc(NC(=O)CSCc3c(C)noc3C)n2)c(OC)c1	TIM10 inh 83.1 | TIM10 conf inactive
Cc1ccsc1CN(C)C(=O)CN1C(=O)NC2(CCCc3ccccc32)C1=O (stereo not drawn)	TIM10 inh 96 (no result: SKKanGAS inh, Calb FLC) | TIM10 conf inactive
Oc1cccc(-c2nc3ccccc3s2)c1	none
CC(OC(=O)Cc1n[nH]c(=O)c2ccccc12)C(=O)Nc1cc(Cl)cc(Cl)c1 (stereo not drawn)	none
O=C(OC1CCOC1=O)C1CCN(S(=O)(=O)c2c(Cl)cccc2Cl)CC1 (stereo not drawn)	none
NS(=O)(=O)c1ccc(CNC(=O)Cc2c(F)cccc2Cl)cc1	none
COc1ccc(-c2[nH]ncc2Oc2ccccc2OC)c(O)c1	TIM10 inh 52 (no result: PfHsp90 yeast 2) | TIM10 conf inactive
Cc1nnc(-c2cccc(Br)c2)c2cn(-c3ccccc3)nc12	TIM10 inh 46 | TIM10 conf 46
CC(OC(=O)c1ccc(Cl)c(S(=O)(=O)N2CCOCC2)c1)C(=O)Nc1ccc(S(N)(=O)=O)cc1 (stereo not drawn)	none
COc1cc(C(=O)NC2CCN(CC(=O)Nc3cccc(C)c3C)CC2)cc(OC)c1OC	none
Cc1nc(-c2ccccn2)nc(SCC(=O)c2ccc(F)cc2)c1Cl	SKKanGAS inh 85, TIM10 inh 41 | TIM10 conf 42
